For 40 compounds, growth inhibition results are on record in PubChem BioAssay (NCI).

Several values for one entry are separate records, joined by “and”; a condition that tells them apart may be missing. Equal entries are not always repeated. About 79,000 compounds went through this panel and 15% of them were active in at least one assay; those are over-represented in the sample as a whole. Unmarked numbers belong to inactive results. Activity calls are given as the source filed them. Cut-off read from the data, not from the text of the source: active = growth inhibition above about 70%; inactive = the rest.

The nature of one test: NCI Yeast Anticancer Drug Screen. Data for the mec2-1 strain (AID 157). Particulars: S. cerevisiae mec2-1 strain, at 50.0 µM, stronger effect = higher value. In short, it runs like this:
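Compounds were applied to mec2-1 yeast cells. Their growth was then compared with that of vehicle-treated cultures to give growth inhibition.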
Regarding `CC12CCC3C(CCC4(C)CC(OC(=O)Cc5ccc(N(CCCl)CCCl)cc5)CCC34C)C1CCC2=O` (stereo not given), the growth inhibition is 2.85%.
On the same count and under the same terms, the figure for `CC(=O)OC1CCC2(C)C3CCC4(C)C(Oc5ccccc5)CCC4C3CC(Br)C2(O)C1` (stereo not given) is -29.9%; for `O=C(O)c1ccccc1O.[Cu]` it is -32.5%; for `[C-]#[O+].[C-]#[O+].[C-]#[O+].[C-]#[O+].[C-]#[O+].[C-]#[O+].[C-]#[O+].[C-]#[O+].[C-]#[O+].[C-]#[O+].[Mn].[Mn]` it is -12.6%.
Still for that read-out and setting: in the case of `CCN(CC)C(=O)N1CN(c2ccccc2)C2(CCN(CCCC3(c4ccc(F)cc4)OCCO3)CC2)C1=O` it was 24.1%; in that of `O=[P+](O)c1ccccc1`, -24.9% and -26.3%.
Still for that read-out and setting: in the case of `CCCC1CC=CCC12C(=O)NC(=O)NC2=O` (stereo not given) it was 1.45%; in that of `OC1=C2CCCCCC2=[N+]2CCCCC2C1` (stereo not given), 33.6%; in that of `O=C1NCCCCC1Cl` (stereo not given), -1.1%.
On to `O=NN1CCOCC1`, for which the growth inhibition is 11.1%.
The same measure, in the same setting: the figure for `[Se]c1nc(N2CCOCC2)ncc1-c1ccccc1` is 0.5%.
On the same count and under the same terms, the figure for `COc1ccc(/C=C/c2cc(OC)c3c(c2)OCO3)cc1O` is 5.45%; for `ClCCN(CCCl)c1ccc(CCN2CCOCC2)cc1` it is 15.9%; for `COC(=O)C[CH2][Sn]([CH2]CC(=O)OC)([c]1ccccc1)[c]1ccccc1` it is 30.7%.
On the same count and under the same terms, the figure for `[C-]#[O+].[C-]#[O+].[C-]#[O+].[C-]#[O+].[W].c1ccc([PH+](CC[PH+](c2ccccc2)c2ccccc2)c2ccccc2)cc1` is 5.2%; for `CC(N)CN.CC(N)CN.[Cl-].[O]=[Os+2]=[O]` (stereo not given) it is -13.4%; for `O=C(Nc1ccccc1Cl)Oc1c(Cl)cc(S(=O)(=O)F)cc1Cl` it is 33.6%.
On to `CC(=O)Nc1nc(CCl)cs1`, for which the growth inhibition was -1.1%.
Still for that read-out and setting: the figure for `O/N=C1\CN2CCC1CC2` is 13.2%.
The same measure, in the same setting: the figure for `Cc1c(OCC(=O)N/N=C/c2ccc(N(CCCl)CCCl)cc2)ccc2c(=O)c3ccccc3oc12` is -10.3%; for `COc1ccccc1N=Nc1cccc[c]1[Hg][Cl]` it is 99% (active).
The same measure, in the same setting: in the case of `CC1CC(C)(O)CC(C(O)CC2CC(=O)NC(=O)C2)C1=O` (stereo not given) it was 51%.
Regarding `Cc1nccc2c1[nH]c1ccc(Br)cc12`, the growth inhibition is 11.6%.
On the same count and under the same terms, the figure for `CC(=O)C1(c2ccccc2)CCNCC1` is -13.1%; for `CC(C)(C)OC(=O)NCC(=O)NC(CSC(c1ccccc1)c1ccccc1)C(=O)NCC(=O)O` (stereo not given) it is 7.3%.
For `CSCC(NP1(=O)SC(NN=C(C)C)=NC1(C)C)C(=O)O` (stereo not given), the growth inhibition is -3.7%.
Still for that read-out and setting: the figure for `CCCCCCCC(=O)O.[Pb]` is 5.55%; for `O=[N+]([O-])c1ccc(/C=C/c2ccc(Cl)c(S(=O)(=O)F)c2)c(Cl)c1` it is -4.95%.
Still for that read-out and setting: the figure for `CC(C)c1cc2c(cc1O)C1(C)CCCC(C)(C)C1CC2=O` (stereo not given) is 32.3%.
The same measure, in the same setting: in the case of `CCCCCCCCCCBr` it was 17.2%.
Turning to `CC12OC1(C)C1C(=O)OCC1C2=O` (stereo not given), the growth inhibition was 3.6%.
Still for that read-out and setting: in the case of `NC(=O)c1ccc([As](=O)(O)O)cc1[N+](=O)[O-]` it was 3.85%.
Still for that read-out and setting: in the case of `C=Cc1cc(OC)c2c(c1)c(=O)oc1c2cc(OC)c2c(O)ccc(C3OC(C(C)O)C(O)C3O)c21` (stereo not given) it was 91.7% (active).
On the same count and under the same terms, in the case of `CN1C(=O)N(C)P1(Cl)(Cl)Cl` it was -6.15%; in that of `Cc1cc(NC2=NCCO2)c2c(c1C)CCCC2`, -23.1%.
On to `CCCCCCCCCCCOP(=O)(OCC)OCC`, for which the growth inhibition was 99.8% (active).
On to `CC1C(c2ccccc2)OCCN1C` (stereo not given), for which the growth inhibition was -12.9%.
The same measure, in the same setting: the figure for `O=[As](O)(O)c1ccc(F)cc1` is 9.8%; for `Cc1cc(N(CCCl)CCCl)ccc1CN1CCCN(Cc2ccc(N(CCCl)CCCl)cc2C)C1c1ccccc1O` it is 14.5%; for `CN(C)P(=O)(N(C)C)N(C)CO` it is 6.05%.

The next test is described as follows: NCI Yeast Anticancer Drug Screen. Data for the sgs1 mgt1 strain (AID 161).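 Note: 0% = growth of cultures given vehicle only.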 Particulars: S. cerevisiae sgs1 mgt1 strain, at 50.0 µM, stronger effect = higher value. In short, it runs like this: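 Yeast cells carrying a defined DNA-repair defect were exposed to test compounds. Growth inhibition was measured relative to vehicle-treated controls.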
Regarding `CC12CCC3C(CCC4(C)CC(OC(=O)Cc5ccc(N(CCCl)CCCl)cc5)CCC34C)C1CCC2=O` (stereo not given), the growth inhibition was -2.3%.
On the same count and under the same terms, the figure for `CC(=O)OC1CCC2(C)C3CCC4(C)C(Oc5ccccc5)CCC4C3CC(Br)C2(O)C1` (stereo not given) is -35.9%; for `O=C(O)c1ccccc1O.[Cu]` it is -36.8%.
On the same count and under the same terms, in the case of `[C-]#[O+].[C-]#[O+].[C-]#[O+].[C-]#[O+].[C-]#[O+].[C-]#[O+].[C-]#[O+].[C-]#[O+].[C-]#[O+].[C-]#[O+].[Mn].[Mn]` it was -15.2%.
Same read-out and setting: the figure for `CCN(CC)C(=O)N1CN(c2ccccc2)C2(CCN(CCCC3(c4ccc(F)cc4)OCCO3)CC2)C1=O` is 48%; for `O=[P+](O)c1ccccc1` it is -18.4% and 4.85%.
Consider `CCCC1CC=CCC12C(=O)NC(=O)NC2=O` (stereo not given), for which the growth inhibition is 12.7%.
Same read-out and setting: the figure for `OC1=C2CCCCCC2=[N+]2CCCCC2C1` (stereo not given) is 52.5%.
Still for that read-out and setting: the figure for `O=C1NCCCCC1Cl` (stereo not given) is -4%; for `O=NN1CCOCC1` it is 14.8%.
As for `[Se]c1nc(N2CCOCC2)ncc1-c1ccccc1`, the growth inhibition was -17.2%.
Still for that read-out and setting: the figure for `COc1ccc(/C=C/c2cc(OC)c3c(c2)OCO3)cc1O` is -9.55%; for `ClCCN(CCCl)c1ccc(CCN2CCOCC2)cc1` it is 19.5%.
On to `COC(=O)C[CH2][Sn]([CH2]CC(=O)OC)([c]1ccccc1)[c]1ccccc1`, for which the growth inhibition was -6.7%.
On the same count and under the same terms, in the case of `[C-]#[O+].[C-]#[O+].[C-]#[O+].[C-]#[O+].[W].c1ccc([PH+](CC[PH+](c2ccccc2)c2ccccc2)c2ccccc2)cc1` it was -10.4%; in that of `CC(N)CN.CC(N)CN.[Cl-].[O]=[Os+2]=[O]` (stereo not given), -16.6%; in that of `O=C(Nc1ccccc1Cl)Oc1c(Cl)cc(S(=O)(=O)F)cc1Cl`, 34.1%.
Same read-out and setting: in the case of `CC(=O)Nc1nc(CCl)cs1` it was 13.6%; in that of `O/N=C1\CN2CCC1CC2`, 1.7%.
Same read-out and setting: the figure for `Cc1c(OCC(=O)N/N=C/c2ccc(N(CCCl)CCCl)cc2)ccc2c(=O)c3ccccc3oc12` is -3.15%; for `COc1ccccc1N=Nc1cccc[c]1[Hg][Cl]` it is 98.7% (active); for `CC1CC(C)(O)CC(C(O)CC2CC(=O)NC(=O)C2)C1=O` (stereo not given) it is 48.2%.
In the case of `Cc1nccc2c1[nH]c1ccc(Br)cc12`, the growth inhibition is -7.55%.
The same measure, in the same setting: the figure for `CC(=O)C1(c2ccccc2)CCNCC1` is 10.6%.
As for `CC(C)(C)OC(=O)NCC(=O)NC(CSC(c1ccccc1)c1ccccc1)C(=O)NCC(=O)O` (stereo not given), the growth inhibition is 11%.
Same read-out and setting: in the case of `CSCC(NP1(=O)SC(NN=C(C)C)=NC1(C)C)C(=O)O` (stereo not given) it was -26.5%; in that of `CCCCCCCC(=O)O.[Pb]`, 3%.
Same read-out and setting: the figure for `O=[N+]([O-])c1ccc(/C=C/c2ccc(Cl)c(S(=O)(=O)F)c2)c(Cl)c1` is -1.7%; for `CC(C)c1cc2c(cc1O)C1(C)CCCC(C)(C)C1CC2=O` (stereo not given) it is 19.9%; for `CCCCCCCCCCBr` it is -12.4%.
On the same count and under the same terms, in the case of `CC12OC1(C)C1C(=O)OCC1C2=O` (stereo not given) it was -3.45%; in that of `NC(=O)c1ccc([As](=O)(O)O)cc1[N+](=O)[O-]`, 5.05%; in that of `C=Cc1cc(OC)c2c(c1)c(=O)oc1c2cc(OC)c2c(O)ccc(C3OC(C(C)O)C(O)C3O)c21` (stereo not given), 89.1% (active).
As to `CN1C(=O)N(C)P1(Cl)(Cl)Cl`, the growth inhibition was 3.15%.
Same read-out and setting: in the case of `Cc1cc(NC2=NCCO2)c2c(c1C)CCCC2` it was -6.9%.
Still for that read-out and setting: the figure for `CCCCCCCCCCCOP(=O)(OCC)OCC` is 99.8% (active); for `CC1C(c2ccccc2)OCCN1C` (stereo not given) it is -23.7%.
With `O=[As](O)(O)c1ccc(F)cc1`, the growth inhibition was -4.35%.
Same read-out and setting: in the case of `Cc1cc(N(CCCl)CCCl)ccc1CN1CCCN(Cc2ccc(N(CCCl)CCCl)cc2C)C1c1ccccc1O` it was 11.1%; in that of `CN(C)P(=O)(N(C)C)N(C)CO`, 25.4%.
